Screening data deposited in PubChem by several laboratories.
Efa HMGR inh = blocks class II HMG-CoA reductase of Enterococcus faecalis; purified E. faecalis HMGR, NADPH absorbance 340 nm kinetic; hit rate 0.41% among 190,000; inhibition, % at 10 µM;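 active means inhibition above a set limit, the median over all tested compounds plus 3 SD, cut at about 9.5% in these data; inconclusive means no clear call, values can overlap the other calls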;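 further: enzyme runs in reverse so mevalonate oxidation gives rising NADPH absorbance; 0% = complete reaction with DMSO and 100% = background rate lacking mevalonate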
Calpain2 inh = blocks pig calpain II enzyme activity | purified calpain II, fluorogenic peptide substrate, 30 min | inhibition, % at 16 µM | hit rate 0.37% among 220,000 | AID 1236;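 active means inhibition above about 50%, limit read from the data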
HSV replic up = HSV replication enhancement. HSV replication augmentation in cells, fold increase. maximum fold increase. hit rate 0.005% among 220,000. AID 1956; in the data active means maximum fold increase above about 1.5; inconclusive means no clear call, values can overlap the other calls; tested in PC3 cells
Arbovirus inh = blocks arbovirus infection; inhibition, % at 10 µM; hit rate 0.37% among 200,000; arbovirus infection cell-based antiviral screen; in the data active means inhibition above about 30%
ROMK primary = modulates human ROMK potassium channel activity; P48048; AID 1918; B-score at 10 µM; Tet-inducible ROMK, thallium flux fluorescence; actives lie on both sides; hit rate 2% among 130,000;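 active means signal ratio slope over the read window, or its plate-corrected B-score, at least 3 SD from the plate mean, either direction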;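 further: B-score of the F/F0 ratio slope over 7 to 12 s after thallium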
Target sequence (P48048 whole entry, looked up): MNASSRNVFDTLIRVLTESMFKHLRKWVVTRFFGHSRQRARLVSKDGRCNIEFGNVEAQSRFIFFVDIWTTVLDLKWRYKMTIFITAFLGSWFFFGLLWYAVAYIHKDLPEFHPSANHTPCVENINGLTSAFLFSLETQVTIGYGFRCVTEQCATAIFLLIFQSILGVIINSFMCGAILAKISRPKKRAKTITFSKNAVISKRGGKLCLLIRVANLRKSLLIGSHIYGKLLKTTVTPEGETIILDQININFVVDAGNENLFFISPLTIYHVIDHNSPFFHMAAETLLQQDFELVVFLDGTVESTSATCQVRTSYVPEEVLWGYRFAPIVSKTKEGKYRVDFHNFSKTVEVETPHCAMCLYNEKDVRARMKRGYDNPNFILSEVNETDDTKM
ROMK hit retest = human ROMK channel modulation, retest confirmation | ROMK thallium flux, fluorescence ratio; active compounds read low | hit rate 54% among 3,000 | shares compounds with ROMK primary | AID 1917 | normalized thallium flux (F/F0 slope) at 10 µM;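 active means Flux at 10 µM at least 3 SD below or above vehicle control mean in one or both replicates; inconclusive means no clear call, values can overlap the other calls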
Starred values were filed as active, the others as inactive; i = inactive; ? = inconclusive; . = no result shown. Compounds with a hit are over-represented: about 2.1% of the library has one in this group of screens.

SMILES | Efa HMGR inh | Calpain2 inh | HSV replic up | Arbovirus inh | ROMK primary | ROMK hit retest
O=C1CCC/C(=N\NC(=O)c2ccc(COc3ccccc3-c3ccccc3)cc2)C1 | 1.8 | -69.3 | i | 8.0 | -5.48* | 0.0783
CCCCN(C)C(=O)C1CCN(Cc2ccc(OCc3ccccc3)cc2)CC1 | 4.3 | -13.7 | i | -21.8 | -4.43* | 0.0608*
Cc1ccc(C2CC2C(=O)NNC(=S)Nc2cccc(Cl)c2)cc1 (configuration not stated) | -1.1 | -51.0 | i | -4.2 | . | ?
CC(C)CCNC(=O)C(c1ccc(O)cc1)N(C(=O)C1COc2ccccc2O1)c1cccc(O)c1 (configuration not stated) | -9.6 | -3.5 | i | -6.0 | -2.68* | 0.055*
Cn1c(C2CCCCC2)nc2c1c(=O)[nH]c(=O)n2Cc1ccccc1 | -7.4 | -2.2 | i | -0.9 | 3.2* | 0.0982*
O=C(Cc1ccccc1)c1c[nH]c(C(=O)NCCCN2CCOCC2)c1 | 3.1 | 7.6 | i | 4.6 | -0.914 | .
Oc1[nH]c2ccccc2c1N=Nc1ccccc1 | . | 13.0 | i | . | . | 0.0679*
CC(C)CCNC(=O)C(CC(C)C)N(Cc1ccc2c(c1)OCO2)C(=O)c1snc(C(N)=O)c1N (configuration not stated) | -3.7 | -16.8 | i | -11.8 | . | ?
Cc1cc(C)nc(N/N=C/C2=C(N3CCOCC3)C(=C\c3ccc(Cl)cc3)/CC2)n1 | 1.5 | -73.6 | i | 1.7 | -0.735 | .
COc1cc2c3c(c1)C(C)CC(C)(C)N3C(=O)C2=O (configuration not stated) | -2.9 | 1.4 | i | -13.2 | 3.37* | 0.0951
CC(C)(C)NC(=O)Cn1c(=O)n(CC(=O)NC(C)(C)C)c2ccccc21 | -4.8 | 12.5 | i | -0.7 | 0.0733 | .
Brc1ccc(Cn2c(-c3cncs3)nc3ccccc32)cc1 | -2.6 | -9.6 | i | 8.2 | . | .
CSc1cccc(NC(=O)C2CCCN2S(=O)(=O)c2ccc(Br)s2)c1 (configuration not stated) | -8.6 | 40.6 | i | 13.9 | -3.07* | 0.0613*
O=c1cc2c(nn1Cc1cccc([N+](=O)[O-])c1)-c1ccccc1CC2 | -5.6 | 11.1 | i | 4.4 | -8.35* | 0.053*
c1ccc(-n2cnc3cc(NCc4cccs4)ccc32)cc1 | -5.0 | -42.0 | i | -8.3 | . | .
C=CCOC(=O)C1=C(C)NC(=S)C(C#N)(CC=C)C1c1ccccc1Cl (configuration not stated) | . | 17.2 | i | . | . | .
Cc1ccc(S(=O)(=O)N2CCOCC2)cc1C(=O)NNC(=O)c1ccoc1C | 1.9 | -13.3 | i | 11.7 | -0.0142 | .
CCOC(=O)Cn1c(=N)n(Cc2ccccc2)c2ccccc21 | 5.0 | -8.2 | i | 4.3 | . | .
COc1cccc(CN2CCN(Cc3ccc4c(NC(C)=O)cccc4n3)CC2CCO)c1 (configuration not stated) | 0.8 | -54.9 | i | -2.3 | 0.0269 | .
COc1ccc2c(c1)nc(N)n2Cc1ccccc1 | -12.5 | -11.2 | . | 6.6 | -3.04* | 0.0528*
COc1ccc2nc3c(cc2c1)c(NC(=O)c1cccs1)nn3CC(C)C | 0.5 | -72.7 | . | -8.2 | . | 0.0723
COc1ccc(CNCC(O)COc2ccc(C)cc2[N+](=O)[O-])cc1 (configuration not stated) | . | -0.8 | i | . | -2.56* | 0.0634*
O=C(Nc1ccc([N+](=O)[O-])cc1Br)c1cc2ccccc2nc1Cl | . | 14.6 | i | . | . | .
O=C(CNCc1ccco1)Nc1ccc(Oc2ccccc2)cc1 | -0.8 | 14.6 | . | -10.8 | -0.44 | .
O=C(c1ccccc1)c1c2c(cc3sc4ccccc4[n+]13)-c1cccc3cccc-2c13 | 1.2 | -8.1 | . | -37.0 | . | 0.0447*
SMILES | Efa HMGR inh | Calpain2 inh | HSV replic up | Arbovirus inh | ROMK primary | ROMK hit retest
Cc1ccc(OCC(=O)Nc2cccc(-c3nnc(-c4ccccc4)o3)c2)cc1 | -1.0 | 7.3 | . | 0.2 | . | 0.0793
O=C1CN(C(=O)c2cc3ccccc3oc2=O)C(c2ccc(F)cc2)c2cc(F)ccc2N1 (configuration not stated) | 3.5 | -11.8 | . | -7.7 | 3.98* | 0.0751
Cc1ccc(-n2cccc2/C=C2/C(=N)N3C(=NC2=O)SN=C3S(C)(=O)=O)cc1Cl | -8.2 | 36.4 | ? | 34.3* | . | 0.0754
CCN1C(=O)S/C(=C/c2c(OCc3ccc(C(=O)O)cc3)ccc3ccccc23)C1=O | -1.9 | 37.5 | i | 0.2 | 3.9* | 0.0908
COC(=O)c1cccc(-c2ccc(C(c3c(C)[nH][nH]c3=O)c3c(C)[nH][nH]c3=O)o2)c1 | 4.5 | -22.3 | i | -9.8 | -1.36 | .
COc1cccc(/C=N/NC(=O)c2cc3c(OC)cccc3[nH]2)c1OC | -0.3 | -6.6 | i | -0.4 | . | 0.0703
O=C(/C=C/c1c(Cl)cccc1Cl)NCc1ccco1 | -1.8 | 20.4 | i | -3.5 | 1.66* | 0.0786
Fc1ccc(CNC(=S)Nc2ccccc2Cl)cc1 | -4.2 | 4.4 | i | -3.6 | 0.525 | .
S=C(NCCC1=CCCCC1)NCc1ccco1 | 0.7 | 10.5 | i | 15.5 | -1.23 | .
COc1cccc(-c2nnc(SCC(=O)Nc3cc(C)ccc3OC)n2N)c1 | -0.1 | 3.6 | i | -1.9 | . | ?
N#C/C(=C/c1cc(Br)cs1)C(=O)NCC1CCCO1 (configuration not stated) | -7.9 | 15.6 | i | -0.5 | . | 0.0643*
c1cncc(-c2nc(NCc3ccco3)c3ccccc3n2)c1 | -3.8 | -30.8 | i | 0.8 | . | .
O=c1cc2c(nn1Cc1ccccc1)-c1ccccc1CC2 | -5.7 | 35.3 | i | -8.9 | 0.165 | .
CCOC(=O)C1CCCN(C(=O)c2cn(CC)c(=O)c3cc(OC)c(OC)cc23)C1 (configuration not stated) | -3.8 | -12.4 | i | -2.4 | . | 0.0728
Cc1nnc(SCC(=O)Nc2c(C)n(C)n(-c3ccccc3)c2=O)n1Cc1ccccc1 | -6.0 | -16.3 | i | 4.8 | 0.745 | .
CCCCC(c1nnnn1C1CCCC1)N1CCN(C2CCCCC2)CC1 (configuration not stated) | -2.3 | -6.7 | i | -1.7 | -4.07* | 0.0631*
CCCOc1ccccc1/C=C(\C#N)C(=O)Nc1cccnc1 | . | 11.1 | i | . | . | .
CCCN(C(=O)CSc1nnnn1C)C1CCS(=O)(=O)C1 (configuration not stated) | -9.0 | -30.1 | i | -3.3 | -0.137 | 0.0796
CCn1c(SCc2nc(-c3cccs3)no2)nnc1-c1c[nH]c2ccccc12 | 0.1 | 7.6 | i | -11.0 | . | 0.057*
Cc1ccc(C(=O)N/C(=C\c2ccc(-c3ccc(Br)cc3)o2)C(=O)NCCCN(C)C)cc1 | -0.6 | -128.3 | i | -29.3 | -3.69* | 0.0478*
CCOC(=O)C1(CCOc2ccccc2)CCN(Cc2ccc(C)o2)CC1 | -1.4 | 17.4 | i | 13.2 | -4.51* | 0.0674*
Clc1cncc(Cl)c1N/N=C/c1ccncc1 | 3.7 | -8.0 | i | -12.1 | 4.1* | 0.117*
N#Cc1c(N)n(CCOC(=O)c2cccc([N+](=O)[O-])c2)c2nc3ccccc3nc12 | -7.0 | -194.7 | i | -1.2 | . | .
N#Cc1cc2cc3c(cc2nc1NCCNC(=S)NCCCN1CCOCC1)OCO3 | -2.3 | -353.5 | i | 14.1 | 0.759 | .
